# High-throughput results (PubChem BioAssay)
# Many of the other results were omitted from the sample, so hits are more common in it than they were.
# Anesthetic bind = binds horse apoferritin like a general anesthetic; Potency, µM (series often up to 77.5 µM), actives largely listed as inhibitors; apoferritin/1-aminoanthracene competitive binding, fluorescence; 0.074% of 350,000 active; P02791; also: nearly all actives have a fitted effect of over 20% in size
#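 Read-out: endpoint 1-AMA fluorescence, excitation 380 nm and emission 535 nm, after compounds sit 10 min at room temperature with 10 uM horse-spleen apoferritin in 50% saturated 1-AMA/PBS. Values come from four-parameter Hill fits.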
# CBFb RUNX1 block = CBF-beta/RUNX1 interaction disruption; AlphaScreen CBFb-His/RUNX1-biotin binding, biochemical; Potency, µM (titrated, usually from 59.8 µM), usual class: inhibitors; 230,000 tested, under 10 active
# Target sequence (Q01196 whole entry, looked up): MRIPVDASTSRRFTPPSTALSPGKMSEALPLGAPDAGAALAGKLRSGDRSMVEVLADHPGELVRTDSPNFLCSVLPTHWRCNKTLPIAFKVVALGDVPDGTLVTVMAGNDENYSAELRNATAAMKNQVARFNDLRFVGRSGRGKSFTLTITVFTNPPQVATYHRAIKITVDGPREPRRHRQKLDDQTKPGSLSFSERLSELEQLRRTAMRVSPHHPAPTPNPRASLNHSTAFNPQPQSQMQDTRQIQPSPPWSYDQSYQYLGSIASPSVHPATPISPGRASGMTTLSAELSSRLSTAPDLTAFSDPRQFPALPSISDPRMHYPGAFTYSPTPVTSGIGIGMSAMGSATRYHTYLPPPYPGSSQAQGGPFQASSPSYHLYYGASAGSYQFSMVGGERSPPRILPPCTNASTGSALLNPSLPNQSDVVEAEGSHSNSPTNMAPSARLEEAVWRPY
# Target sequence (Q13951 whole entry, looked up): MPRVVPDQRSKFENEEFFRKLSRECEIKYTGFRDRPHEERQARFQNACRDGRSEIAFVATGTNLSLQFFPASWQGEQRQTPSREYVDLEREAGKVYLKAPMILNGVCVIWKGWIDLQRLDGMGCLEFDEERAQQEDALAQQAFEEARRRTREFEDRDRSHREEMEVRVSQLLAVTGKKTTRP
#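 CBF-beta (His) and RUNX1 (biotin), 30 nM each; 20 min preassociation; + compound, 15 min; + beads 50 ng each (Ni, streptavidin), 90 min; RT; AlphaScreen read.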
# Integrin act MD = activates integrin-mediated alleviation for muscular dystrophy. Potency, µM (doses to about 38.3 µM), actives largely listed as activators. alpha7betagal myoblasts, beta-gal FDG fluorescence, 48 h. 0.064% of 350,000 active; also: nearly all actives have a fitted effect of over 60% in size
#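 Alpha7betagal+/- myoblasts (passage 13) were plated 16-24 hr, then exposed to compounds (1:260 dilution of DMSO stock) for 48 hours at 37C. After MPER lysis, β-galactosidase reporter activity was read as FDG fluorescence (ex 480/em 540) after 30 minutes.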
# Glioma ERSR ind = ER stress response induction in glioma; U87-MG GRP78 promoter luciferase reporter, 16 h; Potency, µM, usual class: activators; 0.02% of 420,000 active; AID 602332; also: series mostly up to about 76 µM; nearly all actives have a fitted effect of over 35% in size
#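 ERSR induction read as luciferase luminescence (Bright-Glo, 10 min at room temperature) in stably transfected human U87-MG glioma cells exposed to compounds for 16 h, using GRP78 as sensor.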
# N370S GC mod = inhibits or activates N370S mutant glucocerebrosidase | AID 2101 | N370S GC spleen homogenate, 4MU-glucoside fluorescence | 0.092% of 330,000 active | Potency, µM (series often up to 59.4 µM), usual class: inhibitors
# ClpP mod = qHTS Assay for Activators of ClpP; purified B. subtilis ClpP, FRET peptide cleavage, 20 min; 1.9% of 340,000 active; ATP-dependent Clp protease proteolytic subunit (Bacillus subtilis (strain 168)), P80244; Potency, µM (series often up to 57.5 µM); active = well fitted falling curve with a large enough effect; inconclusive = small, poorly fitted or top-dose-only effect; inactive = no such curve, though single readings can be large or run the other way; also: the source files actives as falling curves though it sought activators and does not explain the sign; nearly all actives have a fitted effect of over 65% in size
#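 FRET quenching reversal measured ClpP activation: 10 microg/mL B. subtilis ClpP at pH 8 with the FRET-FV decapeptide, read at 430 nm after 320 nm excitation. The 20-min minus 0-min signal was scaled between DMSO/no-enzyme wells and ADEP (5.8 microM final).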
# Numbers stand for hits; i = inactive; ? = inconclusive; nt = no result shown; ! = not confirmed by another sample; [ ] = another dose, or the depositor's remark. Unless noted, calls follow the shape of the dose curve; as a rule, active = well fitted curve in the direction sought with a large enough effect; inconclusive = small, poorly fitted or top-dose-only effect, or another doubt; inactive = no such curve, though single readings can be large; an effect the other way counts as inactive or inconclusive.
SMILES,Anesthetic bind,CBFb RUNX1 block,Integrin act MD,Glioma ERSR ind,N370S GC mod,ClpP mod
Cc1ccccc1-n1c(SCc2csc(Nc3ccccc3)n2)nnc1-c1cccnc1,i,i,i,i,i,i
Cc1cc(CNC(=O)c2cnn(-c3nccc(-c4ccc5c(c4)OCO5)n3)c2C2CC2)on1,nt,nt,nt,i,nt,nt
CCOC(=O)c1ccccc1N=N/C(C(C)=O)=C(/C)O,i,i,i,i,i,28.2µM
Cc1ccc2nc(-c3ccc(SCC(=O)Nc4nc(C)cs4)nc3)[nH]c2c1,i,i,i,i,i,7.9µM
O=C(NCCN1Cc2ccccc2OC(c2ccsc2)C1)c1cncs1 (stereo not drawn),nt,nt,nt,i,nt,nt
c1ccc(-c2noc(-c3cccc4ccccc34)n2)nc1,i,i,i,i,i,40µM
COc1ccc(CN2CCOc3ccc(CN4CCC(O)(c5cccnc5)CC4)cc3C2)cc1OC,nt,nt,nt,i,nt,nt
COc1ccc(CNc2oc(-c3ccc(COc4ccc(OC)cc4)o3)nc2C#N)cc1,i,nt,nt,i,nt,22µM
Cc1cccc(C)c1NC(=O)CSc1nc(C)c(CC(=O)c2ccc(Br)cc2)c(C)c1C#N,i,i,i,i,i,28µM
COc1ccc(-n2c(N)c(C(=O)NCC3CCCO3)c3nc4ccccc4nc32)c(OC)c1 (stereo not drawn),i,i,i,i,?,31.6µM
O=C1C=C(CO)OCC1=O,nt,nt,nt,i,nt,nt
CCCn1c(-c2cc(OC)c(OC)c(OC)c2)nc2c1c(=O)[nH]c(=O)n2Cc1ccccc1,i,nt,13µM,i,i,nt
C#CCSc1nc(-c2ccccc2)cc(-c2ccccc2)c1C#N,i,nt,nt,i,nt,?
CC(C)(C)n1ncc2c(=O)n(Cc3c(Cl)cccc3Cl)cnc21,nt,nt,nt,i,nt,nt
Cc1cc(OCC(=O)NCCO)ccc1Cl,i,i,i,i,i,i
Fc1ccc(-n2cc(-c3ccccc3)c3c(NCCc4ccccc4)ncnc32)cc1,i,nt,nt,i,nt,31.6µM
Cc1cc(C)c[n+](CC(=O)c2cc3ccccc3oc2=O)c1,i,i,i,i,i,28µM
COc1ccc(OC)c(NC(=O)CSCc2cnn(-c3ccccc3)c2-n2cccc2)c1,i,i,i,i,i,31.6µM
Cc1ccc2nc(-c3ccc(NC(=O)COC(=O)c4ccc(Br)o4)cc3)sc2c1,i,i,i,i,i,8.9µM
CCCC(C)NC(=O)c1ccc(C2SCC(=O)N2Cc2ccco2)cc1 (stereo not drawn),i,i,i,i,i,31.6µM
Cc1c(C(=O)N(C)Cc2nccs2)sc2ncnc(NCC3CCCO3)c12 (stereo not drawn),nt,nt,nt,i,nt,nt
Cc1c(C#N)c2ncn(Cc3ccccn3)c(=O)c2n1-c1ccccc1,i,i,i,i,i,28µM
CC1=C(C#N)C(c2cccnc2)C2=C(CCCC2=O)N1 (stereo not drawn),i,i,i,i,i,8.9µM
CCc1cc2c(NCCC(=O)O)nc(C)nc2s1,i,i,i,i,i,28µM
CC(C)(C)c1ccc(C(=O)OCC(=O)Nc2sc3c(c2C#N)CCC3)cc1,i,i,5.01µM,i,i,i
SMILES,Anesthetic bind,CBFb RUNX1 block,Integrin act MD,Glioma ERSR ind,N370S GC mod,ClpP mod
Cc1cnc(C)c(-c2ccc(F)c3c2OC(CNC(=O)/C=C/c2cccs2)C3)n1 (stereo not drawn),nt,nt,nt,i,nt,nt
Cc1cc(N2CCCCC2)n2ncc(-c3ccc(Cl)cc3)c2n1,i,?,i[7.66 µM],i,i,32µM
CCC(C(=O)NCc1ccco1)N(C(=O)CNS(=O)(=O)c1ccc(C)cc1)c1ccccc1F (stereo not drawn),i,nt,i,i,i,nt
Oc1cnc2ccccc2c1CN1CCOCC1,i,i,i,i,i,20µM
CO[C@H]1[C@H](NC(=O)c2ccsc2)c2ccccc2C12CCN(Cc1ccc3c(c1)OCO3)CC2,nt,nt,nt,i,nt,nt
Cc1cccc(-c2noc(-c3cc4ccccc4oc3=O)n2)c1,i,i,i,i,i,8.9µM
Cc1ccc(CNC(=O)c2cnn3c(C)c(Cc4c(F)cccc4Cl)c(C)nc23)cc1,i,nt,nt,i,nt,?
COc1cccc(-c2cnc(NCc3cc(Cl)ccc3O)n2C)c1,?,i,i,i,i,28µM
COCCNc1nc(N)c([N+](=O)[O-])c(NCC2CCCO2)n1 (stereo not drawn),i,i,i,i,i,25.1µM
CC(C)(CNC(=O)c1cnn(-c2ncc3c(n2)-c2ccccc2CCC3)c1C1CC1)N1CCOCC1,nt,nt,nt,i,nt,nt
Cc1ccc(/C=C2/CNC/C(=C\c3ccc(C)cc3)C2=O)cc1,?,?,nt,i,i,nt
CCc1cc(C(=O)NCC2Cc3cc(C)cc(-c4cc(C(C)=O)ccc4F)c3O2)n(C)n1 (stereo not drawn),nt,nt,nt,i,nt,nt
Cc1nn(C)cc1CNc1nc(C)c(-c2ccn(CC3COc4ccccc4O3)n2)s1 (stereo not drawn),nt,nt,nt,i,nt,nt
OC(CN1CCCCC1)c1ccccc1 (stereo not drawn),nt,nt,nt,i,nt,i
CCNC(=S)N(CCc1ccccc1C)Cc1cc2cc(OC)c(OC)cc2[nH]c1=O,i,i,i,i,i,?
CC(C)CC(NC(=O)C1CCCCC1)C(=O)N1CCN(c2ccccn2)CC1 (stereo not drawn),i,i,i,i,i,28.2µM
Cc1ccc(-c2noc(-c3cc4ccccc4oc3=O)n2)cc1,i,i,i,i,i,i
COCC(=O)Nc1cc(C(=O)N2CCCC(C(C)=O)C2)cc2nc(-c3ccccc3)n(C)c12 (stereo not drawn),nt,nt,nt,i,nt,nt
Cc1ccc(-c2onc3ccc(C(=O)/C=C/N(C)C)cc23)cc1,i,nt,3.5µM,i,i,i
CCCCCC(=O)NNC(=O)c1ccc(F)cc1,i,i,i,i,i,2.8µM
OCC1OC(n2ccc3c(SCc4ccccc4)ncnc32)C(O)C1O (stereo not drawn),nt,nt,i,i,nt,35µM
CCC1CN(CCC(=O)NC2CCOC(C)(C)C2)Cc2cc(OC)ccc2O1 (stereo not drawn),nt,nt,nt,i,nt,nt
COCC(=O)Nc1nc2n(n1)C(c1ccc(OC)cc1)CC(c1ccc(OC)cc1)N2 (stereo not drawn),i,i,i,i,i,i
CCS(=O)(=O)N1CCN(c2ccc([N+](=O)[O-])c(NCC3CCCO3)c2)CC1 (stereo not drawn),?,i,10µM,i,i,i
CCn1c(-c2cc3c(C(F)(F)F)nn(C)c3s2)n[nH]c1=S,i,i,i,i,i,28.2µM
COC(=O)c1cc(CNC(=O)c2cccc(N(C)C)c2)cc(NC(=O)c2ccccc2Cl)c1,nt,nt,nt,i,nt,nt
CCN1CC=C2C(C#N)=C(N)C(C#N)(C#N)C(c3cc(Cl)ccc3Cl)C2C1 (stereo not drawn),i,i,i,i,i,22.4µM
COc1ccc(-c2cc(C(F)(F)F)nc(N3CCCCCC3)n2)cc1,i,i,i,i,i,22µM
